Screening data as filed in PubChem BioAssay.
A selection: hits, their analogues and other compounds. The true share with any hit is near 2.8%.
MsrA inhibitor – bovine MsrA inhibition; purified bovine MsrA, absorbance read-out; inhibition, % at 15.5 µM; hit rate 0.75% among 360,000; AID 651718
SMARCA2 activ – increases SMARCA2 function in MMTV reporter cells | MG213 cells, MMTV-luciferase reporter, dexamethasone, overnight | hit rate 1% among 370,000 | activation, % at 9.1 µM | AID 652017; in the data active = activation above about 7.8%
proKLK7 act – activates the human kallikrein-7 zymogen; hit rate 0.9% among 370,000; purified proKLK7, EDANS-DABCYL substrate fluorescence; 100% is mature enzyme control, 0% vehicle; AID 652039; P49862; activation, % at 7 µM;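 active = activation above the mean of all tested compounds plus 3 SD, computed per campaign excluding outliers beyond control limits, cut at about 13% in these data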
Target sequence (P49862 whole entry, looked up): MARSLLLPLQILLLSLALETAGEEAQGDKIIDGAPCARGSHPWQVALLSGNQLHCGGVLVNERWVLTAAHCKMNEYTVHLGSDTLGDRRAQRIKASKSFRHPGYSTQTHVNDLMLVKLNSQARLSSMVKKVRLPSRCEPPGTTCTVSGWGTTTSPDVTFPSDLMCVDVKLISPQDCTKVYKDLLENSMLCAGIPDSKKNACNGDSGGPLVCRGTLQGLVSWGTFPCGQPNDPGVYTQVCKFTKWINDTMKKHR
bovine MsrA act – activates bovine MsrA enzyme; hit rate 0.3% among 360,000; purified bovine MsrA, absorbance read-out; activation, % at 10.6 µM; in the data active = activation above about 7.5%
MsrA conf – confirmation of bovine MsrA inhibitors; inhibition, % at 15.5 µM; purified bovine MsrA, absorbance read-out; shares compounds with MsrA inhibitor; hit rate 41% among 2,300;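 also: coupled to thioredoxin reductase with NADPH and selenocystamine and DMSO as substrate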
A number is an active result; – = inactive; · = not tested or not shown. Rule as the data show it, unless noted: active = inhibition above about 4.5%; inactive = the rest.

SMILES	MsrA inhibitor	SMARCA2 activ	proKLK7 act	bovine MsrA act	MsrA conf
O=C(O)COc1ccc(/C=N/NC(=O)/C(=C/C=C/c2ccccc2)NC(=O)c2ccccc2)cc1	8.4	–	–	–	7.9
Cc1ccc2nc(-c3ccccc3)c(Cc3ccccc3C(F)(F)F)n2c1	–	–	–	–	·
O=C1C(NC(=O)N2c3ccccc3C=Cc3ccccc32)CCCCN1Cc1ccc(Cl)cc1 (configuration not stated)	·	–	–	·	·
O=C(O)c1cc(-c2ccc(/C=N/N3C(=O)C4C5C=CC(C6CC56)C4C3=O)o2)ccc1Cl (configuration not stated)	5.4	–	–	–	7.8
Cc1cc(N/C=C/C(=O)c2cccc3ccccc23)no1	4.7	–	–	–	–
Cc1cc[n+](-c2[nH]c(=O)sc2/C=N/N=C(\[O-])c2ccncc2)cc1C	–	–	–	–	·
COc1ccc(CCN2C(=O)C(O)=C(C(=O)c3ccco3)C2c2cccs2)cc1OC (configuration not stated)	4.7	–	–	–	–
CN/C=C1\C(=O)C(C)(C)Oc2ccc3ccc(=O)oc3c21	5.4	–	–	–	–
CC(=O)c1sc2nc(C)cc(C)c2c1N	–	–	–	–	·
CN(C)c1ccc(/C=N/Nc2cccc(C(=O)O)c2)cc1	5.1	–	–	–	–
COC(=O)[C@H](C)NC(=O)Nc1ccc(S(N)(=O)=O)cc1	–	–	–	–	·
Cc1cc(C)cc(C(=O)/C=C2\NC(=O)CS2)c1	5.3	–	–	–	5.3
O=C(N/N=C/c1cnc(N2CCOCC2)s1)c1ccccc1	5.2	–	–	–	5.1
CCOC(=O)CCCN(c1[nH]c(C)c(C)c1C#N)S(=O)(=O)c1ccc(C)cc1	–	–	–	–	·
COc1ccc(C2/C(=C(/O)c3cnn(-c4ccccc4)c3C)C(=O)C(=O)N2CCN(C)C)cc1OC (configuration not stated)	9.3	–	–	–	–
Cn1cc(/C=C(\NC(=O)c2ccccc2)C(=O)N2CCOCC2)c2ccccc21	5.7	–	–	–	–
Cc1ccccc1C(=O)/C=C1\NC(=O)CS1	6.3	–	–	–	6.6
N#Cc1ccc(S(=O)(=O)N2CCCc3nc(-c4ccc(Br)cc4)ccc32)cc1	–	–	–	·	·
CN(C)C(=O)C[C@@H]1CC[C@@H](NC(=O)C2CCC2)[C@@H](CO)O1	–	–	–	·	·
O=C(O)c1cccc(Cn2c(Cl)c(/C=N/NC(=O)c3ccco3)sc2=O)c1	7.0	–	–	–	7.4
CCCCCCCCNS(=O)(=O)CC1NCc2ccc(C)cc21 (configuration not stated)	·	–	–	·	·
Cn1c(NC(=O)/C=C\c2ccccc2)cc(=O)n(C)c1=O	5.3	–	–	–	–
COc1ccc(-c2cccc3c2C2CC3CCN2C(=O)OCc2ccccc2)cc1 (configuration not stated)	6.4	–	–	–	–
CCCCn1c(N)c(N(CCC(C)C)C(=O)COC(=O)c2ccccc2)c(=O)[nH]c1=O	–	–	–	–	·
Cc1ccc(NC(=O)C2CCCO2)cc1[N+](=O)[O-] (configuration not stated)	39.4	–	–	–	8.4
SMILES	MsrA inhibitor	SMARCA2 activ	proKLK7 act	bovine MsrA act	MsrA conf
CCn1cc(/C=C(\NC(=O)c2ccccc2)C(=O)NCCCN2CCOCC2)c2ccccc21	4.7	–	–	–	–
CCCCOc1ccc(C(=O)N/C(=C/C=C/c2ccccc2)C(=O)O)cc1	6.8	–	–	–	–
Fc1ccccc1C1CC(c2ccco2)=Nc2ccccc2S1 (configuration not stated)	4.9	–	–	–	–
O=C(NC1CCCC1)c1ccc(COc2ccccc2)o1	·	–	–	·	·
C#CC1(NC(=S)Nc2cccc(OC)c2)CCCCC1	–	–	–	–	·
Cn1c(=O)c2c(ncn2CC(=O)N/N=C/c2ccco2)n(C)c1=O	–	–	–	–	·
COc1ccc(/C=C(/C#N)C(=O)Nc2ccc(C)cc2C)cc1C(=O)O	7.0	–	–	–	6.1
CCc1cccc(-n2c(C)cc(O)cc2=O)c1	–	–	–	·	·
CC1CN(C(=O)/C=C/c2ccc3c(c2)OCO3)CC(C)O1 (configuration not stated)	6.0	–	–	–	–
CC(=O)Nc1c(-c2cc(=O)oc3cc(C)ccc23)oc2ccccc12	4.9	–	–	–	–
Cc1ccc(C)c(S(=O)(=O)N/N=C/c2ccc(N(C)C)cc2)c1	5.4	–	–	–	–
Cc1c(C(=O)N/N=C/c2cccnc2)sc(N)c1C#N	4.7	–	–	–	–
O=C(Nc1cc(Br)ccc1O)c1cc(-c2ccccc2)on1	–	–	–	–	·
CCCCCC[C@@H](CN(CCCC)S(C)(=O)=O)c1ccccc1	·	–	–	·	·
Cc1[nH]c2ccccc2c1/C=N/NC(=O)c1ccccc1	6.2	–	–	–	–
O=C(O)c1ccc(/C=N/NC(=O)c2cc3ccccc3cc2O)cc1	5.0	–	–	–	–
CCOC(=O)C1CSCCS(=O)(=O)N1Cc1cccc(Cl)c1 (configuration not stated)	–	–	–	·	·
CC(C)[C@H](NC(=O)OC(C)(C)C)c1cc(C(=O)NCCc2c[nH]c3ccccc23)c(N)s1	–	–	–	·	·
NS(=O)(=O)c1ccc(N/N=C/c2ccc(O)cc2O)c([N+](=O)[O-])c1	6.2	–	–	–	–
CCCc1cn(-c2ccc3c(c2)[C@@]2(CC(=O)N(C)C2c2ccccc2)C(=O)N3CC(C)C)nn1 (some centres not stated)	·	–	–	·	·
COc1ccc(NC(=O)/C=C/c2ccc(Br)o2)cn1	5.3	–	–	–	–
COc1cccc(/C=N/NC(=S)Nc2cccc(C(=O)O)c2)c1	–	–	–	–	·
CCc1ccc2[nH]c(=O)c(C(c3nnnn3CC3CCCO3)N3CCCc4ccccc43)cc2c1 (configuration not stated)	–	–	–	–	·
CCOC(=O)c1csc(NC(=O)c2cc(=O)c3ccccc3o2)n1	4.7	–	–	–	–
CC(=O)NC(c1ccccc1)c1nc(-c2cccnc2)cs1 (configuration not stated)	–	–	–	–	·
SMILES	MsrA inhibitor	SMARCA2 activ	proKLK7 act	bovine MsrA act	MsrA conf
COC(=O)[C@]12C[C@H](CC(=O)NCCC(C)C)C(=O)N(Cc3ccc(Cl)cc3Cl)C1=C[C@H](COCc1ccccc1)O[C@@H]2C	·	–	–	·	·
COCCCNC(=O)C[C@H]1C[C@@]2(C(=O)OC)C(=C[C@H](C3CCCC3)O[C@@H]2C)N(CCC2=CCCCC2)C1=O	·	–	–	·	·
COc1ccc(/C=N/NC(=O)c2[nH]c(C)c(C(=O)N/N=C/c3ccc(OC)cc3)c2C)cc1	4.9	–	–	–	5.5
O=C(Nc1ccc(S(=O)(=O)N2CCOCC2)cc1)c1ccc([N+](=O)[O-])o1	–	–	–	–	·
CC1(C)CC(=O)C(C=Nc2ccc3[nH]ncc3c2)=C(O)C1	5.6	–	–	–	4.8
Nc1ccc2c(c1)C(=O)c1ccc(N)cc1-2	–	–	–	–	·
CCn1c(=O)n(CC(=O)N2CCN(C(C)=O)CC2)c(=O)c2ccccc21	·	–	–	·	·
COC(=O)C[C@H]1CC[C@H]2[C@H](COc3ccc(NS(=O)(=O)c4ccccc4C)cc3C(=O)N2C)O1	·	–	–	·	·
C=CCc1c(C)nc(C)nc1N/N=C/c1ccccc1O	–	–	–	–	·
